Screening data deposited in PubChem BioAssay by National Center for Advancing Translational Sciences (NCATS).
A selection: hits, their analogues and other compounds. The true share with any hit is near 8.9%.
IMPase inh: cell-permeable inhibitors of inositol monophosphatase (IMPase); inhibition (IP1 accumulation), % at 46.1 µM; AID 901; P97697; CHO-M1 cells, IP1 accumulation, HTRF TR-FRET ratio; 120,000 tested, under 10 active; active = well fitted curve in the direction sought with a large enough effect in the signal ratio, not every such curve was filed as active; inconclusive = small, poorly fitted or top-dose-only effect, or a change in a side signal; inactive = no such curve, though single readings can be large or run the other way; the % refers to the signal ratio;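 note: cells stimulated with carbachol in lithium chloride buffer; higher means more IMPase inhibition seen as more IP1 and lower FRET ratio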
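CHO-M1, 2000 cells/well, cultured 16–30 h; cpd up to 46 uM; carbachol (50 uM solution, stimulation buffer w/ 50 mM LiCl, pH 7.4), 30 min 37C; IP-One TR-FRET, 10 min RT; Ex 320/Em 665, 620; Hill-fit AC50.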
NPSR antagonist: neuropeptide S receptor (human) antagonism, cAMP; AID 1461; Potency, µM (highest dose often 38.3 µM), actives largely listed as inhibitors; CHO-NPSR cells, cAMP TR-FRET, antagonist mode; 220,000 compounds, 1% hits; Q6W5P4; note: nearly all actives have a fitted effect of over 50% in size
ALDH1A1 block: blocks purified human ALDH1A1 activity; P00352; Purified ALDH1A1, NADH fluorescence, propionaldehyde substrate; Potency, µM (series often up to 75.3 µM), most hits filed as inhibitors; 220,000 compounds, 7.3% hits; active = well fitted inhibition curve with a large enough effect, not every such curve was filed as active; inconclusive = small, poorly fitted or top-dose-only effect, or another doubt; inactive = no such curve, though single readings can be large or run the other way
Target sequence (P00352 whole entry, looked up): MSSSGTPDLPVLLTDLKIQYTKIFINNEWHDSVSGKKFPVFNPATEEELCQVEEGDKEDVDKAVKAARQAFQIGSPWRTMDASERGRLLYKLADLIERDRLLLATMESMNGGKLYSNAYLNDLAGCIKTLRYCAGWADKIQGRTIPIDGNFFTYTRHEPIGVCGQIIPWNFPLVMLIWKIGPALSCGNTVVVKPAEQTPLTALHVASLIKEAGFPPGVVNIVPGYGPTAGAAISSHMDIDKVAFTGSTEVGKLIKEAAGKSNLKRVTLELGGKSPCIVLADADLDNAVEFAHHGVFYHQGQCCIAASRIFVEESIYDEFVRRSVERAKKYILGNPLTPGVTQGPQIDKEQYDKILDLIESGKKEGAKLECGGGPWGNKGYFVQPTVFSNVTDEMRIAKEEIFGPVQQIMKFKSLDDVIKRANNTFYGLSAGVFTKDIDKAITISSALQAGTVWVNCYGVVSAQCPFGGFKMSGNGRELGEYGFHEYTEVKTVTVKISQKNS
12-hLO inh: inhibitors of human 12-lipoxygenase (ALOX12) | P18054 | purified 12-hLO, xylenol orange hydroperoxide absorbance | Potency, µM (doses to about 57.1 µM), most hits filed as inhibitors | 150,000 compounds, 0.12% hits; note: nearly all actives have a fitted effect of over 55% in size
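Hydroperoxide formation by human 12-lipoxygenase from 40 uM arachidonic acid was followed colorimetrically via ferric-xylenol orange complex, using the 573/405 nm absorbance ratio. Enzyme concentration was 150 nM, with 30 min reaction at room temperature.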
IMPase Li inh: cell-permeable IMPase inhibitors with lithium potentiation | 210,000 compounds, 0.35% hits | Potency, µM (highest dose often 59.4 µM), hits mostly inhibitors | CHO-M1 cells, IP1 TR-FRET (IP-One), carbachol + lithium;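 note: IP1 builds up when IMPase is blocked and the TR-FRET signal falls; nearly all actives have a fitted effect of over 50% in size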
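Steps: plate 2000 CHO-M1 cells per well and culture 16–30 h; add compound and lithium; incubate 30 min, 37C; add d2-IP1 tracer and Eu cryptate anti-IP1 antibody in lysis buffer; read after 10 min at room temperature.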
HPGD block: blocks human HPGD enzyme activity | 150,000 compounds, 4.3% hits | AID 894 | Potency, µM, hits mostly inhibitors | purified HPGD, NADH fluorescence kinetic, PGE2 substrate | P15428; active = well fitted inhibition curve with a large enough effect, not every such curve was filed as active; inconclusive = small, poorly fitted or top-dose-only effect, or another doubt; inactive = no such curve, though single readings can be large or run the other way
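NADH formation kinetics: reaction with 30 uM PGE2 and 1 mM NAD+ (final), 20 nM enzyme, Tris-HCl pH 8 with Tween 20, after 15 min compound preincubation at room temperature. Fluorescence change, last versus first of five reads.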
Each line names hits and unclear results; the compound was inactive in the other large screens. Unless noted, calls come from the whole dose curve; as a rule, active = well fitted curve in the direction sought with a large enough effect; inconclusive = small, poorly fitted or top-dose-only effect, or another doubt; inactive = no such curve, though single readings can be large; an effect the other way counts as inactive or inconclusive.

CC(=O)Nc1ccc(S(=O)(=O)N2CCSC2C(=O)O)cc1 (centres undefined)	ALDH1A1 block 17.8µM
O=CC(=O)c1ccccc1	ALDH1A1 block 2.82µM (no result: IMPase inh, NPSR antagonist)
O=C(NC(=S)Nc1ccc(S(=O)(=O)N2CCCC2)cc1)C1CC1	ALDH1A1 block 20µM (no result: IMPase inh, 12-hLO inh, HPGD block)
COc1ccc(CNC(=O)CN(Cc2ccc(Cl)cc2)S(=O)(=O)c2ccccc2)cc1	ALDH1A1 block 2.2µM
CC(=O)[C@@H]1[C@@H](C)N(Cc2ccccc2)C(=O)N[C@H]1c1cccc(C(F)(F)F)c1	ALDH1A1 block inconclusive (no result: IMPase inh)
C=CCSc1nn2c(=O)c3ccccc3nc2s1	none
CCn1cc(CNCc2ccc(OCC(O)CN(C)Cc3ccccc3)cc2)cn1 (centres undefined)	none (no result: IMPase inh, 12-hLO inh, HPGD block)
COc1cccc(NC(=S)N2CCN(c3ccc([N+](=O)[O-])cc3)CC2)c1	ALDH1A1 block 7.9µM (no result: IMPase inh, 12-hLO inh, HPGD block)
O=C(Nc1cc(Cl)c(O)c(Cl)c1)C1CCCO1 (centres undefined)	ALDH1A1 block inconclusive, HPGD block 25µM
CC(C)(C)n1cnc2cc(NS(=O)(=O)c3ccccc3)ccc21	HPGD block inconclusive
O=C(c1ccccc1F)N1CCOCC1	none (no result: IMPase inh, 12-hLO inh, HPGD block)
O=C(c1cc(-c2ccc(O)cc2)on1)N1CCc2ccccc2C1	ALDH1A1 block inconclusive, HPGD block 13µM
CCn1c(=O)c2c(cnn2C)c2ccccc21	HPGD block 32µM
CCCCn1c2ccccc2c2nnc(SCC(=O)NC3=NN=C(c4ccccc4)CS3)nc21	ALDH1A1 block inconclusive (no result: IMPase Li inh, HPGD block)
C/C(=N\NC(=S)NCCc1ccccc1)c1cccs1	ALDH1A1 block inconclusive, 12-hLO inh 4µM (no result: IMPase inh)
O=C1NC(c2ccc(Cl)cc2)Nc2ccccc21 (centres undefined)	ALDH1A1 block inconclusive (no result: IMPase inh, 12-hLO inh, HPGD block)
CCOC(=O)C(C)Sc1nc2c(c(=O)[nH]c(=O)n2C)n1CCc1ccccc1 (centres undefined)	ALDH1A1 block 13µM
CN(C)S(=O)(=O)c1ccc(C(=O)Nc2ccc(S(=O)(=O)NC3=NCCCCC3)cc2)cc1	ALDH1A1 block inconclusive
Cc1cc(NC(=O)Nc2cccc(Cl)c2)n(-c2ccccc2)n1	none (no result: IMPase inh, ALDH1A1 block, 12-hLO inh, IMPase Li inh, HPGD block)
Cc1cc(C(=O)Nn2c(C3CCCCC3)nc3ccccc3c2=O)ccc1[N+](=O)[O-]	ALDH1A1 block 22µM (no result: IMPase inh)
COc1cc(C=O)ccc1OS(=O)(=O)c1ccccc1[N+](=O)[O-]	ALDH1A1 block 8.9µM, HPGD block 18µM (no result: IMPase inh)
Cc1c(NS(=O)(=O)c2cccc(C(=O)OCC(=O)N(C)C3CCCCC3)c2)c(=O)n(-c2ccccc2)n1C	none (no result: IMPase inh, 12-hLO inh, HPGD block)
C/C(Cl)=C\Cn1c(O)c(N=NC(N)=S)c2ccccc21	NPSR antagonist inconclusive, ALDH1A1 block 1µM (no result: IMPase inh, 12-hLO inh, HPGD block)
O=C(O)CSc1nc2ccccc2o1	none
CCCNC(=O)NC(=O)CSc1ncc(C(F)(F)F)cc1Cl	NPSR antagonist inconclusive
C=C1CSc2nc(=O)c3c4c(sc3n21)CCC4	HPGD block 14µM
CCN1CCCc2cc(CN(CCN3CCOCC3)C(=S)Nc3ccc(OC)cc3)ccc21	ALDH1A1 block inconclusive, IMPase Li inh inconclusive (no result: IMPase inh, 12-hLO inh, HPGD block)
O=c1[nH]c2ccccc2c(O)c1-c1ccccc1	none (no result: IMPase inh, ALDH1A1 block, 12-hLO inh, IMPase Li inh, HPGD block)
Cc1cccc(N2CCN(Cc3ccoc3)CC2)c1C	ALDH1A1 block 25.1µM, HPGD block 14.1µM
C=CCOc1cccc(C2C(C(=O)c3ccco3)=C(O)C(=O)N2CCN2CCOCC2)c1 (centres undefined)	ALDH1A1 block 25.1µM
COc1ccc(C(=O)/C=C/Nc2cccc(O)c2)cc1	ALDH1A1 block 11.2µM, HPGD block inconclusive
O=C(O)c1ccc(NC2=C(N3CCOCC3)C(=O)c3ccccc3C2=O)cc1	ALDH1A1 block 19µM (no result: IMPase inh)
O=C(NC(=S)Nc1ccc2c(c1)OCO2)c1ccc(Cl)cc1	ALDH1A1 block 14µM (no result: IMPase inh)
CCc1cc2c(C)ccc(C)c2nc1SCC(=O)Nc1c[nH]c(=O)[nH]c1=O	NPSR antagonist inconclusive (no result: IMPase inh, 12-hLO inh, HPGD block)
O=C(OC(C(=O)Nc1ccc(Cl)cc1C(F)(F)F)c1ccccc1)c1c(Cl)cccc1Cl (centres undefined)	ALDH1A1 block 3.2µM (no result: IMPase inh)
Cc1ccc2oc(-c3ccc(Cl)c(NC(=O)Cc4ccccc4)c3)nc2c1	none (no result: NPSR antagonist, ALDH1A1 block, 12-hLO inh, IMPase Li inh, HPGD block)
Cc1ccccc1NC(=O)CC1SC(=O)N(c2ccccc2)C1=O (centres undefined)	ALDH1A1 block 16µM, HPGD block inconclusive
CCCN1Cc2cccc(C(=O)Nc3ccc(C)cc3)c2C1=O	NPSR antagonist inconclusive
